The values below come from publication PMC7862700, “An all-to-all approach to the identification of sequence-specific readers for epigenetic DNA modifications on cytosine”.

What all share (experiment): DAPPL (digital affinity profiling via proximity ligation, sequencing); 10 mM Tris-HCl pH 7.5, 50 mM NaCl, 1 mM DTT, 4% glycerol, room temperature, 30 min; GST-TFs on glutathione beads, 16-mer random dsDNA library, 0.1% formaldehyde crosslink after washing; high values mean tight binding
Conditions in all cases: protein: recombinant; tags: N-terminal GST; dsDNA, one strand shown

For one assay, the target named is T1, FEV (Homo sapiens, UniProt Q99581 1-238).
T1 sequence: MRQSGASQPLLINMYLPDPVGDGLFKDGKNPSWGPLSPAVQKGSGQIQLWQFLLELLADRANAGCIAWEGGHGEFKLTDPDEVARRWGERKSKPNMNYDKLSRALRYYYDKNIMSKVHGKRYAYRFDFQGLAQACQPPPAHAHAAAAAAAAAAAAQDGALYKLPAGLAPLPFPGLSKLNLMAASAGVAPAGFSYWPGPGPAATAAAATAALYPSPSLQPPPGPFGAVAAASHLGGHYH
The method, boiled down: (§1)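 In yeast, human transcription factors were expressed with a GST fusion, then pulled down on glutathione beads and given DNA barcodes. Pooled with a tag-only sample, they were exposed to 200 nmole of a 16-mer random double-stranded DNA library (Tris/NaCl/DTT/glycerol buffer, room temperature, 30 min), washed, crosslinked with 0.1% formaldehyde, proximity-ligated using BsaI/T4 ligase for 1 h at 37 °C, PCR-amplified and read on an Illumina NextSeq500. Each hexamer's frequency of reads for a factor, divided by the matching frequency for the tag-only sample, gives the binding signal.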

The next assay has as its target ETV5 (Homo sapiens, UniProt P41161 1-510). In outline:
as §1

Another assay deals with T2, SPIC (Homo sapiens, UniProt Q8N5J4 1-248).
T2 sequence: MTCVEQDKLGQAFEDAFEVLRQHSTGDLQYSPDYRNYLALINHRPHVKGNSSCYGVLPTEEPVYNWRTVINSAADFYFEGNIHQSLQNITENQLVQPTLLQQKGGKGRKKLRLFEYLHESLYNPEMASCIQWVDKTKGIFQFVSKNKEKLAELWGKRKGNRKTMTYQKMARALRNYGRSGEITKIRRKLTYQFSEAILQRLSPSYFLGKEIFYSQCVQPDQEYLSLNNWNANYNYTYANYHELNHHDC
The method, boiled down:
as §1

The next assay addresses ELF4 (Homo sapiens, UniProt Q99607 1-663). The method, boiled down: as §1
A further assay has as its target T3, ELK4 (Homo sapiens, UniProt P28324-2 1-405).
T3 sequence: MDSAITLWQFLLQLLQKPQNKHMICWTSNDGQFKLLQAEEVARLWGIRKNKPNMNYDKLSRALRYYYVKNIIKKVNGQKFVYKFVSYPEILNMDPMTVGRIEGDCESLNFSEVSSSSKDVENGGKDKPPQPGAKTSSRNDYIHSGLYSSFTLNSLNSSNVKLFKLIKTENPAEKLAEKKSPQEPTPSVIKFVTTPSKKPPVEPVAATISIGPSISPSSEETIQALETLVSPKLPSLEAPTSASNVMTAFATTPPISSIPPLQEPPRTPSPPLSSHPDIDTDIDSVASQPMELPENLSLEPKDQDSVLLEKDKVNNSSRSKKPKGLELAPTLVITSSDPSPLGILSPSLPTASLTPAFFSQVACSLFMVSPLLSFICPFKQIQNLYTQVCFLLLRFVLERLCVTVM
The method, boiled down:
as §1

The next assay has as its target T4, ETV2 (Homo sapiens, UniProt O00321 1-342).
T4 sequence: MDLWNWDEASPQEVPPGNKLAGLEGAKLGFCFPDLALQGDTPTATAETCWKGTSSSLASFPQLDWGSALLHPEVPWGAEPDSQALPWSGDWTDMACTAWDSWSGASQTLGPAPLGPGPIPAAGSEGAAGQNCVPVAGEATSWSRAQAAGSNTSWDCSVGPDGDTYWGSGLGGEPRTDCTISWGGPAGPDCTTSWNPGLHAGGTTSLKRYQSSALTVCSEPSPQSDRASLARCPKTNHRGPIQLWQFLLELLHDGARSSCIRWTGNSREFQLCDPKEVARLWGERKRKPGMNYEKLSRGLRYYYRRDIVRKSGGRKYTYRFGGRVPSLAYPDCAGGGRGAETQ
In outline:
as §1

The next assay deals with T5, ELF3 (Homo sapiens, UniProt P78545 1-371).
T5 sequence: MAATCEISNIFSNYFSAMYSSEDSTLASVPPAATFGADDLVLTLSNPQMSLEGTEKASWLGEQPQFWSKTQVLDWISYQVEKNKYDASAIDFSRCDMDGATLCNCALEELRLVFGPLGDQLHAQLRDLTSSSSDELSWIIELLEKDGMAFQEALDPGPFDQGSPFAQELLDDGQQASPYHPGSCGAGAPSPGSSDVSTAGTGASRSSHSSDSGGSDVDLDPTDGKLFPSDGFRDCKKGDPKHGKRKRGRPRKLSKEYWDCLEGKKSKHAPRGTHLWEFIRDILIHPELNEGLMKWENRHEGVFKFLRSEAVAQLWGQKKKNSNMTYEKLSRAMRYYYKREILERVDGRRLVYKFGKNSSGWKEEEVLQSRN
The method, boiled down:
as §1

In the next assay the target is ETV1 (Homo sapiens, UniProt P50549 1-477). In outline: as §1
Sequence of ETV1 (P50549 whole entry): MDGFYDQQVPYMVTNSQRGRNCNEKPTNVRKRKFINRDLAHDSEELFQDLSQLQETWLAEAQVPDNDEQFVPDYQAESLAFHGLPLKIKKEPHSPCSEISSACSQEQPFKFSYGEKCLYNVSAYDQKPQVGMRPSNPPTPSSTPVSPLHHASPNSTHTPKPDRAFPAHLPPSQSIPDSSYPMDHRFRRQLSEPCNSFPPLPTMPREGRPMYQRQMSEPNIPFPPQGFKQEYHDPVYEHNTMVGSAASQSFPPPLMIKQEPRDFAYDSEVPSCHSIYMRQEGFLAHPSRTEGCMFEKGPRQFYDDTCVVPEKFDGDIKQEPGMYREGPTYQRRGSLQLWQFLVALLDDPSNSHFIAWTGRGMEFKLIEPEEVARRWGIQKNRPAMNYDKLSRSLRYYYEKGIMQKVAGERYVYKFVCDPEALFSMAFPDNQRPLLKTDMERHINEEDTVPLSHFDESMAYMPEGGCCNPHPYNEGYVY

Sequence of ELF4 (Q99607 whole entry): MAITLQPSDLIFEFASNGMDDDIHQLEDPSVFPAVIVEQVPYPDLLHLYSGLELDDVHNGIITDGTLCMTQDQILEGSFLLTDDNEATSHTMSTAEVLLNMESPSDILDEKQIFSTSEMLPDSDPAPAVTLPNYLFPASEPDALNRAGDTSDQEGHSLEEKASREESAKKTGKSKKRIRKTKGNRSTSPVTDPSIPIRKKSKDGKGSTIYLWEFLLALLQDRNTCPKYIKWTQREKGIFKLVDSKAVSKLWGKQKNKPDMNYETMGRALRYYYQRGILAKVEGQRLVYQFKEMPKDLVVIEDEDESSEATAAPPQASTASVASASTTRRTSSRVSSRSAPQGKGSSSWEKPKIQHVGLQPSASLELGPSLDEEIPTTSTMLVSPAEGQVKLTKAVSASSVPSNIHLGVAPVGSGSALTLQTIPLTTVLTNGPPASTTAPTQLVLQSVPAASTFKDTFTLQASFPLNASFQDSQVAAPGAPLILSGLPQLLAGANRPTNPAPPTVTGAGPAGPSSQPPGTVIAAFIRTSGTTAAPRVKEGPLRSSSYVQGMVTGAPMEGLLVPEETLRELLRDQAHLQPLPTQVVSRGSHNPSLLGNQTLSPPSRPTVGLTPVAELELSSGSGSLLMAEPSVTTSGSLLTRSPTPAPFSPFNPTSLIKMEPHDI
Sequence of ETV5 (P41161 whole entry): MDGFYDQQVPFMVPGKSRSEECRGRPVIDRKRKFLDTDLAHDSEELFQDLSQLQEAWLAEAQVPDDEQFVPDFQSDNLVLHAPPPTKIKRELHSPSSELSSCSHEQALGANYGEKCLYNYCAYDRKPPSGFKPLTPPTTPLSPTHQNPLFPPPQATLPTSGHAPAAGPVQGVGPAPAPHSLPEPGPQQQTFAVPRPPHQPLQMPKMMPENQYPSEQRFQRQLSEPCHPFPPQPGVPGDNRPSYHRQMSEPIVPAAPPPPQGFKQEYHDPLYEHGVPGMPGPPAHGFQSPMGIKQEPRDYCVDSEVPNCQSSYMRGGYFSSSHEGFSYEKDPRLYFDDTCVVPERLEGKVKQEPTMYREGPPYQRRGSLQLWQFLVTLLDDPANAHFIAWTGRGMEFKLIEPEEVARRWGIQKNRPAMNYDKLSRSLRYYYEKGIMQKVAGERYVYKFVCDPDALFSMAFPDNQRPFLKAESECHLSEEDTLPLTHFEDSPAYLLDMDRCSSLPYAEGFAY

In the case of CCGGCC, the binding signal was 1.54 fold enrichment (6-mer frequency, TF over GST control) with FEV; 1.17 fold enrichment (6-mer frequency, TF over GST control) in the assay with ETV5; 1.32 fold enrichment (6-mer frequency, TF over GST control) with SPIC; 1.08 fold enrichment (6-mer frequency, TF over GST control) with ELF4; 1.27 fold enrichment (6-mer frequency, TF over GST control) in the assay with ELK4; 1.22 fold enrichment (6-mer frequency, TF over GST control) in the assay with ETV2. The binding signal was 1.14 fold enrichment (6-mer frequency, TF over GST control) with ELF3 and 1.27 fold enrichment (6-mer frequency, TF over GST control) with ETV1.

In the case of CCCTGT, the binding signal with FEV is 1.04 fold enrichment (6-mer frequency, TF over GST control); with ETV5, 1.11 fold enrichment (6-mer frequency, TF over GST control); with SPIC, 1.2 fold enrichment (6-mer frequency, TF over GST control); in the assay with ELF4 it was 1.11 fold enrichment (6-mer frequency, TF over GST control); in the assay with ELK4, 1.25 fold enrichment (6-mer frequency, TF over GST control); with ETV2, 1.03 fold enrichment (6-mer frequency, TF over GST control). The binding signal was 1.08 fold enrichment (6-mer frequency, TF over GST control) with ELF3 and 1.06 fold enrichment (6-mer frequency, TF over GST control) in the assay with ETV1.

For GTACCT, the binding signal is 1.14 fold enrichment (6-mer frequency, TF over GST control) with FEV; 1.26 fold enrichment (6-mer frequency, TF over GST control) with ETV5; 1.44 fold enrichment (6-mer frequency, TF over GST control) with SPIC; 1.23 fold enrichment (6-mer frequency, TF over GST control) with ELF4; 1.25 fold enrichment (6-mer frequency, TF over GST control) in the assay with ELK4; 1.32 fold enrichment (6-mer frequency, TF over GST control) in the assay with ETV2. The binding signal is 1.57 fold enrichment (6-mer frequency, TF over GST control) with ELF3 and 1.27 fold enrichment (6-mer frequency, TF over GST control) with ETV1.

Regarding CTGTCA, the binding signal in the assay with FEV was 1.03 fold enrichment (6-mer frequency, TF over GST control); with ETV5, 1.06 fold enrichment (6-mer frequency, TF over GST control); with SPIC, 1.27 fold enrichment (6-mer frequency, TF over GST control); with ELF4 it was 1.13 fold enrichment (6-mer frequency, TF over GST control); with ELK4 it was 1.27 fold enrichment (6-mer frequency, TF over GST control); with ETV2, 1.19 fold enrichment (6-mer frequency, TF over GST control). Besides, the binding signal with ELF3 is 1.16 fold enrichment (6-mer frequency, TF over GST control); with ETV1 it was 1.14 fold enrichment (6-mer frequency, TF over GST control).

In the case of CCCCCG, the binding signal with FEV was 1.2 fold enrichment (6-mer frequency, TF over GST control); with ETV5, 1.08 fold enrichment (6-mer frequency, TF over GST control); with SPIC it was 1.14 fold enrichment (6-mer frequency, TF over GST control); with ELF4 it was 1.18 fold enrichment (6-mer frequency, TF over GST control); with ELK4 it was 1.16 fold enrichment (6-mer frequency, TF over GST control); with ETV2, 1.03 fold enrichment (6-mer frequency, TF over GST control). The binding signal with ELF3 was 1.22 fold enrichment (6-mer frequency, TF over GST control); in the assay with ETV1 it was 1.04 fold enrichment (6-mer frequency, TF over GST control).

For the sequence AACGCC, the binding signal with FEV is 1.11 fold enrichment (6-mer frequency, TF over GST control); in the assay with ETV5 it was 1.07 fold enrichment (6-mer frequency, TF over GST control); with SPIC it was 1.03 fold enrichment (6-mer frequency, TF over GST control); with ELF4, 1.15 fold enrichment (6-mer frequency, TF over GST control); in the assay with ELK4, 1.2 fold enrichment (6-mer frequency, TF over GST control); with ETV2, 1.08 fold enrichment (6-mer frequency, TF over GST control). For the same sequence, the binding signal with ELF3 is 1.08 fold enrichment (6-mer frequency, TF over GST control); in the assay with ETV1, 1.1 fold enrichment (6-mer frequency, TF over GST control).

For the sequence GATGCA, the binding signal with FEV is 1.12 fold enrichment (6-mer frequency, TF over GST control); with ETV5, 1.13 fold enrichment (6-mer frequency, TF over GST control); with SPIC, 1.17 fold enrichment (6-mer frequency, TF over GST control); with ELF4, 1.23 fold enrichment (6-mer frequency, TF over GST control); with ELK4, 1.19 fold enrichment (6-mer frequency, TF over GST control); with ETV2, 1 fold enrichment (6-mer frequency, TF over GST control). For the same sequence, the binding signal in the assay with ELF3 is 1.16 fold enrichment (6-mer frequency, TF over GST control); with ETV1, 1.04 fold enrichment (6-mer frequency, TF over GST control).

For CACCCC, the binding signal is 1.22 fold enrichment (6-mer frequency, TF over GST control) in the assay with FEV; 1.18 fold enrichment (6-mer frequency, TF over GST control) with ETV5; 1.41 fold enrichment (6-mer frequency, TF over GST control) with SPIC; 1.18 fold enrichment (6-mer frequency, TF over GST control) with ELF4; 1.47 fold enrichment (6-mer frequency, TF over GST control) with ELK4; 1.13 fold enrichment (6-mer frequency, TF over GST control) with ETV2. For the same sequence, the binding signal with ELF3 was 1.11 fold enrichment (6-mer frequency, TF over GST control); in the assay with ETV1, 1.28 fold enrichment (6-mer frequency, TF over GST control).
